# Data: PubChem BioAssay (EPA / NIEHS)
# Inconclusive results are not listed. Calls of active or inactive are those of the source. Rule for the calls, unless noted: active = hit-call score of the fitted dose curve at least 0.9, where 1 is the maximum; inconclusive = response in the unintended direction; inactive = score below 0.9.
# Experiments:
# [1] = biological target: Cellular tumor antigen p53 (Homo sapiens) (UniProt P04637); assay: TOX21_p53_BLA_p2_ratio: Tox21 HCT-116 p53 Agonism Beta-lactamase Assay, Ratio, Phase 2 (AID 2283592)
# Sequence of Cellular tumor antigen p53 (Homo sapiens) (P04637 whole entry, looked up): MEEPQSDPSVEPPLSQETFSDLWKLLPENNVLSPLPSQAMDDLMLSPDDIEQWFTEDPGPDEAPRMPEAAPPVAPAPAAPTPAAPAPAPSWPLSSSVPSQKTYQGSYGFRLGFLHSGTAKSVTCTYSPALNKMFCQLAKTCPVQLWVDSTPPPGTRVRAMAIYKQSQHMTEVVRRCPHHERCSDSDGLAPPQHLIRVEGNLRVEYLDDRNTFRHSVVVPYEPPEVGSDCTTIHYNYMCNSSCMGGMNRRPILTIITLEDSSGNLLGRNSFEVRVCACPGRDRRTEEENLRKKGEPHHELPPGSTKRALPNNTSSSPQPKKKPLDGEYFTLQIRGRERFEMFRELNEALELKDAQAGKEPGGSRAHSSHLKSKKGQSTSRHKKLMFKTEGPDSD
# Outline: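 An inducible beta-lactamase reporter in HCT116 cells signals p53 pathway activation. After 16 h chemical exposure at 37C, cells load CCF4-AM substrate for 2 h at room temperature; activity is the cleaved/uncleaved emission ratio relative to DMSO.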
# [2] = biological target: Cellular tumor antigen p53 (Homo sapiens) (UniProt P04637); assay: TOX21_p53_BLA_p3_ratio: Tox21 HCT-116 p53 Agonism Beta-lactamase Assay, Ratio, Phase 3 (AID 2283596)
# Outline: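 HCT116 p53-bla cells (4000/well) given compound in DMSO (217-fold dilution) after 5 h, incubated 16 h at 37C. CCF4-AM substrate 2 h at room temperature; 460/530 nm emission ratio, gain fitted against DMSO.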
# [3] = TOX21_p53_BLA_p4_viability: Viability Assessment in the Tox21 HCT-116 p53 Agonism Beta-lactamase Assay, Phase 4 (AID 2283597);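 note: hits lower the luminescence signal meaning cytotoxicity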
# Outline: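 Compound exposure of HCT116 cells lasts 16 h at 37C, 5% CO2, with DMSO stocks diluted 217-fold. Cellular ATP is then quantified by CellTiter-Glo luminescence after 30 min at room temperature.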
# [4] = biological target: Cellular tumor antigen p53 (Homo sapiens) (UniProt P04637); assay: TOX21_p53_BLA_p5_ratio: Tox21 HCT-116 p53 Agonism Beta-lactamase Assay, Ratio, Phase 5 (AID 2283599)
# Outline: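 Beta-lactamase reporter ratio (blue 460 nm over green 530 nm, 405 nm excitation) after 2 h CCF4-AM loading, in HCT-116 cells exposed 16 h at 37 C to compounds pinned at 217-fold dilution. Increases relative to DMSO baseline scored.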
# [5] = biological target: Cellular tumor antigen p53 (Homo sapiens) (UniProt P04637); assay: TOX21_p53_BLA_p4_ratio: Tox21 HCT-116 p53 Agonism Beta-lactamase Assay, Ratio, Phase 4 (AID 2283601)
# Outline: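 Signal is the blue/green (460nm/530nm) ratio of cleaved versus uncleaved CCF4-AM substrate, read after 2 h substrate loading. Cells were HCT116 carrying the p53-responsive beta-lactamase reporter, dosed 16 h at 37C, 5% CO2; CellTiter-Glo measured in parallel.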
# [6] = TOX21_p53_BLA_p5_viability: Viability Assessment in the Tox21 HCT-116 p53 Agonism Beta-lactamase Assay, Phase 5 (AID 2283600)
# Outline: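 Counter-readout for cytotoxicity: ATP-dependent luminescence from CellTiter-Glo, read in the beta-lactamase wells after 30 min at RT, following a 16 h compound exposure at 37C.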
# [7] = ACEA_ER_AUC_viability: ACEA Biosciences xCELLigence Real-Time Cell Analysis on Estrogen Receptor Agonism for Viability (AID 2283782);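 note: continuous compound exposure with impedance area under curve over 80 h; hit means loss of impedance signal meaning reduced cell growth or viability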
# Outline: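 T-47D; phenol red-free RPMI1640 + 10% CS-FBS; 8 conc., 1:4 serial, max 100 uM final, ≤0.5% DMSO; n = 2; continuous exposure; impedance monitored to 80 h post-dose; AUC vs DMSO.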
# [8] = CCTE_Harrill_HTTr_Viability_MCF7: CCTE's 6-hour Cell Viability Assessment for the High-Throughput Transcriptomics (HTTr) Platform, in MCF-7 cells cultured in DMEM + 10% fetal bovine serum, Harrill Lab (AID 2284010; active = hit-call score of the fitted dose curve at least 0.9, where 1 is the maximum; inactive = score below 0.9)
# Outline: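 MCF-7 cells in DMEM + 10% FBS, 384-well, exposed 6 h to an eight-point dilution series. Membrane integrity scored by high-content imaging of propidium iodide exclusion; bidirectional fit versus DMSO.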
# [9] = CCTE_Harrill_HTTr_Apoptosis_MCF7: CCTE's 6-hour Apoptosis Assessment for the High-Throughput Transcriptomics (HTTr) Platform, in MCF-7 cells cultured in DMEM + 10% fetal bovine serum, Harrill Lab (AID 2284011; active = hit-call score of the fitted dose curve at least 0.9, where 1 is the maximum; inactive = score below 0.9)
# Outline: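 Cells are dosed with test chemicals at eight concentrations and imaged 6 hours later for caspase-3/7 activity using a green fluorogenic detection reagent. Activity is fitted in both directions against DMSO controls.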
# [10] = CCTE_Harrill_HTTr_CellCount_MCF7: CCTE's Cell Proliferation Assessment for the High-Throughput Transcriptomics (HTTr) Platform, Harrill Lab (AID 2284012);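 note: cells exposed to compound for six hours; intended direction is loss of nuclei count meaning fewer cells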
# Outline: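 MCF7 cells exposed 6 hours to an eight-point dilution series; Hoechst-stained nuclei counted by high-content imaging. Bidirectional curve fitting against DMSO baseline.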
SMILES,outcome [1],AC50 [2],outcome [3],outcome [4],outcome [5],outcome [2],outcome [6],outcome [7],outcome [8],outcome [9],outcome [10]
O=C1CCCc2c1cc1ccc3cccc4ccc2c1c34,inactive,62.5 µM (active),inactive,inactive,inactive,–,–,–,–,–,–
O=C1NC(=O)c2cc([N+](=O)[O-])ccc21,inactive,–,inactive,inactive,inactive,inactive,inactive,–,–,–,–
O=C[O][Al]([O]C=O)[O]C=O,inactive,–,inactive,inactive,inactive,inactive,inactive,–,–,–,–
O=C(O)CCc1ccccc1,inactive,–,inactive,inactive,inactive,inactive,inactive,inactive,inactive,inactive,inactive
CNC(=O)[C@H](Cc1c[nH]c2ccccc12)NC(=O)[C@@H](CC(=O)NO)CC(C)C,inactive,–,inactive,inactive,inactive,inactive,inactive,–,–,–,–
OCl,inactive,–,inactive,inactive,inactive,inactive,–,–,–,–,–
O=C(O)CCCCCCC(=O)O,inactive,–,inactive,inactive,inactive,inactive,–,–,–,–,–
OCc1c2ccccc2cc2ccccc12,inactive,–,inactive,inactive,inactive,inactive,–,–,–,–,–
C[N+]1(C)[C@@H]2CC(OC(=O)[C@H](CO)c3ccccc3)C[C@H]1[C@@H]1O[C@@H]12 (some centres not stated),inactive,–,inactive,inactive,inactive,inactive,inactive,–,–,–,–
CCN(CC)C(=O)[C@]1(c2ccccc2)C[C@@H]1CN,inactive,–,inactive,inactive,inactive,inactive,inactive,–,–,–,–
CCCCCC(C)N (configuration not stated),inactive,–,inactive,inactive,inactive,inactive,inactive,–,–,–,–
O=C(N=NC(=O)OCc1ccccc1)OCc1ccccc1,inactive,–,inactive,inactive,inactive,inactive,inactive,–,–,–,–
CN(C)CCC=C1c2ccccc2C=Cc2ccccc21,inactive,–,inactive,inactive,inactive,inactive,–,–,–,–,–
CC(C)(O)c1ccccc1,inactive,–,inactive,inactive,inactive,inactive,–,–,–,–,–
C=CCOC(=O)CCCCCCCC,inactive,–,inactive,inactive,inactive,inactive,inactive,–,–,–,–
CC(Cc1cccc(C(F)(F)F)c1)NCCOC(=O)c1ccccc1 (configuration not stated),inactive,–,inactive,inactive,inactive,inactive,inactive,–,–,–,–
Nc1nc2c(ncn2COC(CO)CO)c(=O)[nH]1,inactive,–,inactive,inactive,inactive,inactive,inactive,–,–,–,–
CCCCOC(=O)CCS,inactive,–,inactive,inactive,inactive,inactive,inactive,–,–,–,–

SMILES,outcome [1],AC50 [2],outcome [3],outcome [4],outcome [5],outcome [2],outcome [6],outcome [7],outcome [8],outcome [9],outcome [10]
C=C(C)C(=O)OC,inactive,–,inactive,inactive,inactive,inactive,–,–,–,–,–
N[C@H](C(=O)O)[C@@H](O)c1ccc(O)c(O)c1,inactive,–,inactive,inactive,inactive,inactive,inactive,–,–,–,–
CC(C)(C)C(=O)NCCCC(=O)O,inactive,–,inactive,inactive,inactive,inactive,inactive,–,–,–,–
O=C1c2ccccc2C(=O)c2c1ccc(O)c2O,inactive,–,inactive,inactive,inactive,inactive,inactive,–,–,–,–
ClC(Cl)Cl,inactive,–,inactive,inactive,inactive,inactive,inactive,–,–,–,–
NS(=O)(=O)c1ccc(Cl)c(S(N)(=O)=O)c1,inactive,–,inactive,inactive,inactive,inactive,–,–,–,–,–
O=C(CN1CCNCC1)NC1CCCCC1,inactive,–,inactive,inactive,inactive,inactive,inactive,–,–,–,–
C[n+]1ccn(Cc2ccccc2)c1,inactive,–,inactive,inactive,inactive,inactive,inactive,–,–,–,–
C=N[C@@H](C(=O)N[C@@H]1C(=O)N2[C@@H]1SC(C)(C)[C@@H]2C(=O)O)c1ccccc1,inactive,–,inactive,inactive,inactive,inactive,inactive,–,–,–,–
CNC(=O)NC,inactive,–,inactive,inactive,inactive,inactive,–,–,–,–,–
CCCCCCCCCCCCCCCCI,inactive,–,inactive,inactive,inactive,inactive,–,–,–,–,–
NS(=O)(=O)c1ccc(C(=O)O)cc1,inactive,–,inactive,inactive,inactive,inactive,inactive,–,–,–,–
CC(C)OC(=O)C(C(=O)OC(C)C)=C1SC=CS1,inactive,–,inactive,inactive,inactive,inactive,inactive,–,–,–,–
O=C(O)CP(=O)(O)O,inactive,–,inactive,–,inactive,inactive,inactive,–,–,–,–
CC(=O)c1ccc(Cl)c(Cl)c1Cl,inactive,–,–,inactive,–,inactive,inactive,–,–,–,–
CN1CCOC(c2ccccc2)c2ccccc2C1 (configuration not stated),inactive,–,inactive,–,inactive,inactive,–,–,–,–,–
CCOC(=O)CC(=O)C(=O)OCC,inactive,–,inactive,–,inactive,inactive,–,–,–,–,–
